In PubChem BioAssay AID868 (SRMLSC, 2007):
Screen size: about 190,000 compounds; about 3,500 (1.8%) were called active. This is one part of a sample in which actives are shown more often than they occur. Unmarked numbers belong to inactive results.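 The calls were made as follows: active = inhibition above a set limit, 3 SD over mean compound inhibition (cut at about 8.4% in these data); inactive = the rest.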

assay: RAM signaling blockers in budding yeast – dse1pr::URA3 reporter, 5-FOA selection, primary screen (AID 868);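 also: 0% = DMSO-only wells with no growth and 100% = 10 µM 1-NA-PP1 full growth; inhibition rescues growth on 5-FOA so higher OD means more RAM inhibition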; settings: S. cerevisiae dse1pr::URA3 reporter, 5-FOA growth OD615, 2 d; at 50 µM; active compounds read high; analog-sensitive cbk1-as2 kinase mutant strain

Compound	inhibition
Cc1ccc(C(=O)/C=C/c2c(C)nn(-c3ccccc3)c2Cl)cc1	14.1% (active)
NS(=O)(=O)c1ccc(NC(=S)NC(=O)c2cccc(Br)c2)cc1	15.5% (active)
CCOC(=O)N1CCN(C(=O)c2cc3c(-c4ccc(Cl)cc4)nn(C)c3s2)CC1	-0.35%
c1ccc(-c2csc(N3CCc4ccccc4C3)n2)cc1	12% (active)
Cc1cc(C)n2nc(C(=O)N(C)C(c3ccccc3)c3ccccc3)nc2n1	2.14%
COc1ccc(/C=C/C(=O)c2ccc(NS(=O)(=O)c3ccc(C)cc3)cc2)cc1O	11.1% (active)
COc1cccc(NC(=S)NC(=O)c2c(Cl)c(C)nn2C)c1	8.92% (active)
CN(CC(=O)Nc1ccc(S(=O)(=O)N2CCCC2)cc1)Cc1ccc(Cl)c(Cl)c1	-0.13%
Cc1nn(C)c(C(=O)NNC(=S)NC2CCCCC2)c1Cl	0.28%
Cc1cc(C)c(C2C3=C(Nc4c2c(C)nn4-c2ccccn2)c2ccccc2C3=O)c(C)c1 (stereo unspecified)	9.18% (active)
COc1cc(/C=C/C(=O)OCC(=O)Nc2cccc(Oc3ccccc3)c2)ccc1O	7.29%
Cc1ccc(-c2noc(CN3CCN(Cc4ccccc4)CC3)n2)cc1	1.83%
COc1ccc(NC(=O)C2CCCN(S(=O)(=O)c3cccc4cccnc34)C2)cc1 (stereo unspecified)	9.02% (active)
COc1cc(OC)c(C(=O)OC(C)C(=O)Nc2cc(C(F)(F)F)ccc2Cl)cc1OC (stereo unspecified)	0.5%
O=C(OCN1C(=O)c2ccccc2C1=O)/C(=C\c1ccco1)NC(=O)c1ccccc1	1.22%
Cc1ccnc(NS(=O)(=O)c2ccc(NC(=O)c3ccc(S(=O)(=O)N(C)C)cc3)cc2)n1	-0.41%
C=CCO/N=C(\C)c1c(O)c(C)c(-c2ccccc2)n(-c2ccccc2)c1=O	14.2% (active)
COc1ccc(C)cc1NC(=O)Nc1ccccc1SC	3.85%
O=[N+]([O-])c1cc(S(=O)(=O)Nc2cccc(Cl)c2)ccc1N=Nc1c(O)[nH]c2ccccc12	7.97%
CC(NC(=O)COC(=O)C1CCN(S(=O)(=O)c2ccccc2C(F)(F)F)CC1)c1ccccc1 (stereo unspecified)	8.48% (active)
CCOC(=O)/C(C#N)=C/c1ccc(N2CCN(Cc3ccccc3)CC2)cc1	-1.52%
Cc1cccc(NC(=O)Cn2c(=O)n(Cc3ccccc3)c(=O)c3c(C)c(C)sc32)c1	2.47%
O=C(c1ccncc1)c1ccc([N+](=O)[O-])cc1	0.73%
CCC(C(=O)OCC(=O)Nc1ccc(C(=O)Nc2ccc(OC)cc2)cc1)c1ccccc1 (stereo unspecified)	4.72%

Compound	inhibition
CC1Cc2ccccc2N1S(=O)(=O)c1c(N)n(C)c(=O)n(C)c1=O (stereo unspecified)	-1.31%
O=C1OC(OC(=O)c2ccccc2Br)C(N2CCOCC2)=C1Cl (stereo unspecified)	1.63%
Cc1cc2ccccc2n1CCNC(=O)COc1ccc2ccccc2c1	11.6% (active)
CSCC(=O)N1CCCC(C(=O)c2cc(F)ccc2F)C1 (stereo unspecified)	0.37%
CSCc1ccc(C(=O)Nc2cc(C)cc(C)c2)cc1	10.7% (active)
Cc1cccc(C(=O)N2CCC(c3nc4ccccc4s3)CC2)c1	0.14%
O=C(Nc1ccnc(-c2ccncc2)n1)c1cccs1	-0.85%
COc1cc(CN2CCN(Cc3ccc(C)cc3)CC2)c([N+](=O)[O-])cc1OC	-0.12%
Cc1ccc(C(=O)NC(=S)Nc2ccccc2C)cc1	-0.37%
COc1ccc(S(=O)(=O)NCc2ccc(C(=O)N(C)Cc3ccco3)cc2)cc1	0.12%
CCCCNC(=O)CSc1nc2ccc(NC(=O)CSc3nnc(N)s3)cc2s1	2.71%
CN(C)S(=O)(=O)c1ccc(NC(=O)N2CCOCC2)cc1	0.13%
Cc1cccc(N2C(=O)C3C(c4ccccc4)OC4(C(=O)c5ccccc5C4=O)C3C2=O)c1 (stereo unspecified)	10.5% (active)
Cc1nn(-c2ccccc2)c(Cl)c1C(=O)Nc1ccccc1	6.51%
N#Cc1nc(Cc2cccc3ccccc23)oc1NCc1ccc2c(c1)OCO2	11% (active)
O=C(CCS(=O)(=O)Cc1ccccc1)Nc1ccc2c(c1)OCCO2	3.16%
CSc1nc2ccc(NC(=O)c3c(F)cccc3F)cc2s1	4.89%
O=C(Nc1nnc(SCc2ccc(Cl)cc2Cl)s1)C1COc2ccccc2O1 (stereo unspecified)	4.44%
CCOc1ccc(-n2c(O)c(/C=N/Nc3nc(C)cc(C)n3)c3ccccc3c2=O)cc1	3.13%
COc1ccccc1CNC(=O)CCCn1c(=O)c2ccccc2n(CC(=O)NC2CCCC2)c1=O	1.5%
FC(F)(F)c1cnc(Oc2ccccc2-c2nnc(-c3ccc(Cl)cc3)o2)c(Cl)c1	4.37%
C=CCOc1c(CNn2cn[nH]c2=S)cccc1OC	0.75%
CCOc1ccc(C(=O)Nc2cc(OC)ccc2OC)cc1	0.11%
CC(O)C(NS(=O)(=O)c1ccc(Cl)cc1)C(=O)OCc1cc([N+](=O)[O-])cc2c1OCOC2 (stereo unspecified)	14.1% (active)

Compound	inhibition
O=C(CNC(=O)c1cc2c(s1)CCC2)Nc1ccccc1Br	1.93%
CCOC(=O)C/C(C)=N\Nc1ccc([N+](=O)[O-])cc1[N+](=O)[O-]	0%
Cc1cccn2c(CN(C)C3CCCc4ccccc43)c(C(=O)N3CCOCC3)nc12 (stereo unspecified)	1.88%
Cc1ccc(Cl)cc1NC(=O)COC(=O)C1CCCCC1	1.91%
CCN(CC)S(=O)(=O)c1ccc(N(C)CCc2ccc(OC)c(OC)c2)nc1	1.33%
Cc1cccc(Oc2c([N+](=O)[O-])c(=O)n(C)c3ccccc23)c1	2.19%
O=C(COc1ccc(NC(=O)c2ccccc2[N+](=O)[O-])cc1)c1ccc(F)cc1	6.75%
C=C(C)c1cccc(C(C)(C)NC(=O)NCCN(CC)CC)c1	1.45%
CCCC(=O)OCC(=O)Nc1cc(Cl)ccc1[N+](=O)[O-]	0.82%
CCOc1ccccc1NC(=O)CCc1ccc(C)o1	1.75%
CC(C(=O)NC1CCCC1)N(c1ccc(Oc2ccccc2)cc1)S(C)(=O)=O (stereo unspecified)	-0.13%
CN1CCNC(=O)C1CC(=O)N1CC=C(c2ccc(F)cc2)CC1 (stereo unspecified)	-0.5%
CC(=O)N1CCN(c2cccc(C)c2C)CC1	2.09%
CCOc1ccc(NC(=O)c2ccc(CSc3nnnn3C)cc2)cc1	2.05%
COc1cccc(/C=N/NC(=O)CNC(=O)c2ccc(S(=O)(=O)N3CCOCC3)cc2)c1OC	1.56%
CC(=O)Nc1ccccc1NC(=O)c1cc(C)cc(C)c1	1.49%
O=C(COC(=O)/C=C/c1cn(-c2ccccc2)nc1-c1cccnc1)Nc1ccc(Cl)cc1Cl	2.97%
COc1cccc(-c2nn(C)c3sc(C(=O)N4CCN(c5ccccc5)CC4)cc23)c1	8.94% (active)
CN(C)/C=C/C(=O)c1cnc2sccn2c1=O	3.34%
NS(=O)(=O)c1cccc(NC(=O)COC(=O)/C=C/c2ccco2)c1	0.38%
CCOC(=O)C(C)n1nc(-c2ccccc2)c2ccccc2c1=O (stereo unspecified)	0.13%
CCOc1ccc(Cn2c(SCCCCC#N)nc3c2c(=O)n(C)c(=O)n3C)cc1OCC	1.06%
CCC(=O)Nc1c(S(=O)(=O)c2ccccc2)c2nc3ccccc3nc2n1Cc1ccccc1	2.78%
CSc1nc2c(c(=O)[nH]1)C(c1cccc(Cl)c1Cl)CC(=O)N2 (stereo unspecified)	5.93%

Compound	inhibition
CCC(C)(C)NC(=O)CN(C(=O)CCC(=O)Nc1cc(C)ccn1)c1ccc2c(c1)OCCO2	1.5%
Cc1ccc(C2CC(c3cccc(NS(C)(=O)=O)c3)=NN2S(C)(=O)=O)cc1 (stereo unspecified)	0.38%
CCCC(NS(=O)(=O)c1ccc(OC)cc1)C(=O)O (stereo unspecified)	0%
CC1CCN(c2ccc([N+](=O)[O-])cc2C(N)=O)CC1	1.09%
CCc1ccc(NC(=O)C(C)OC(=O)/C=C/c2cccc([N+](=O)[O-])c2)cc1 (stereo unspecified)	2.92%
COc1ccc(C(=O)NC(=S)Nc2ccc(N3CCCC3)cc2)cc1OC	12.4% (active)
CN1CCN(S(=O)(=O)c2cccc(C(=O)N3CCc4ccccc43)c2)CC1	1.24%
Cc1ccc(Cl)cc1NC(=O)COC(=O)CC(C)(C)C	-1.53%
Cc1ccc(C(=O)NC(=S)NCc2cccnc2)cc1	5.38%
O=C(CSc1nnc2scc(-c3ccc(F)cc3)n12)NCc1ccco1	9.95% (active)
CC(C)Oc1ccc(Cc2n[nH]c(=S)n2Cc2ccccc2)cc1Cl	9.13% (active)
CCSc1nc(C)nc2c1oc1ccccc12	3.79%
CCC(C(=O)OCC(=O)Nc1c(Cl)cc(Cl)cc1Cl)c1ccccc1 (stereo unspecified)	12.2% (active)
COc1ccccc1Oc1ccc(S(=O)(=O)Nc2cccnc2)cc1	-0.91%
O=C(c1ccc(F)cc1)c1cn(Cc2ccc(F)cc2)c2cc3c(cc2c1=O)OCCO3	9.62% (active)
COc1ccc(/C=C(\NC(=O)c2ccc(OCC(C)C)cc2)C(=O)OCc2ccco2)cc1	11.7% (active)
COc1ccc(OC)c(C2C3=C(N=c4s/c(=C\c5cccc(O)c5)c(=O)n42)c2ccccc2CC3)c1 (stereo unspecified)	12.7% (active)
COc1ccc(C(=O)CN(C(=O)c2ccc(Cl)cc2)N2C(=O)c3ccccc3C2=O)cc1	4.27%
Nc1cc(C(F)(F)F)ccc1N1CCOCC1	2.42%
COc1ccc(CCNC(=O)CC2SC(=Nc3cc(C)cc(C)c3)NC2=O)cc1OC (stereo unspecified)	1.51%
O=C(CSc1nncs1)NC1CCCc2ccccc21 (stereo unspecified)	0.4%
CC(C)(C)n1nnnc1C(c1cccs1)N(Cc1cccnc1)CC1CCCO1 (stereo unspecified)	4.18%
C/C=N/NC(=O)CCCC(=O)N/N=C/C	0.88%
CC(=O)c1cccc(-n2nnnc2SCC(=O)NNC(=O)C2CCCCC2)c1	3.03%
